# Data: PubChem BioAssay
# Unmarked numbers belong to inactive results. No rule for the calls is given here.
# Biological target: Pantothenate synthetase (Mycobacterium tuberculosis (strain ATCC 25618 / H37Rv)) (UniProt P9WIL5)
# Test: Recombinant Mtb pantothenate synthetase (PanC) inhibitors, coupled enzyme, confirmatory (AID 375);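 also: 0% = full reaction with vehicle and 100% = no enzyme background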
# Conditions: coupled enzyme assay; at 10 µM, active compounds read high
# Sequence of Pantothenate synthetase (Mycobacterium tuberculosis (strain ATCC 25618 / H37Rv)) (P9WIL5 whole entry, looked up): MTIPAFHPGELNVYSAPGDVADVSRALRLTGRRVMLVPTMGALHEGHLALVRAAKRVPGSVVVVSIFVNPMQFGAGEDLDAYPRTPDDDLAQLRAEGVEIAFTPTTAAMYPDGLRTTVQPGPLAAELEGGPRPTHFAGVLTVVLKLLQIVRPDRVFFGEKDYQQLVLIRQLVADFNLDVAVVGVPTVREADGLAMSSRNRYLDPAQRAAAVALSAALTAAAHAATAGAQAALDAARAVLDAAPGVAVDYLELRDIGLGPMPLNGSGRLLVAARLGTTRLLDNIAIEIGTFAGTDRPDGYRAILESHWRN
row,Structure (SMILES),inhibition
1,O=C(CSc1nnnn1-c1ccccc1Cl)Nc1ccc2c(c1)OCCO2,8%
2,CCN(CCNC(=O)CS(=O)(=O)Cc1nc(-c2cccc(OC)c2)oc1C)c1ccccc1,0%
3,Cc1ccc(Cl)cc1NC(=O)CSc1nnc(C)n1-c1ccccc1,0%
4,CCCCCCn1c(SCC(=O)OC)nc2c1c(=O)[nH]c(=O)n2C,0%
5,CCOC(=O)C1=C(O)C(=O)N(c2ccc(S(N)(=O)=O)cc2)C1c1ccccc1 (centres undefined),0%
6,Oc1cc(NCc2cccnc2)ccc1-c1nc2ccccc2o1,0%
7,COC(=O)c1cc(Oc2ccc(C(=O)OC)cc2N)cc(C(=O)OC)c1,0%
8,O=C(NCC1CCCO1)c1cc(-c2ccncc2)nc2ccc(S(=O)(=O)N3CCOCC3)cc12 (centres undefined),0%
9,CCC(C)NC(=O)c1cc(-c2ccc(OC)cc2)on1 (centres undefined),0%
10,CCOC(=O)N1CCN(c2c(NCC3CCN(Cc4cccc(C)c4)CC3)c(=O)c2=O)CC1,4%
11,O=C(CSc1nnnn1-c1ccc(Cl)cc1)NC(=O)Nc1ccc2c(c1)OCCO2,2%
12,O=C1c2ccccc2S(=O)(=O)N1Cc1nnc(-c2ccccc2Br)o1,0%
13,Cc1nn(C)c(C)c1NC(=O)CCSc1nc(-c2ccco2)cc(C(F)(F)F)n1,6%
14,CCOc1ccc2[nH]c(C)cc(=O)c2c1,0%
15,CCOC(=O)C1CCCN(c2c(N3CCN(c4ccccn4)CC3)c(=O)c2=O)C1 (centres undefined),2%
16,CCOC(=O)CCC(=O)c1c(C)oc2ccc(OC)cc12,4%
17,CCN(CC)CCN1C(=O)C(=O)/C(=C(/O)c2c(C)[nH]c(C(=O)OC)c2C)C1c1ccco1 (centres undefined),0%
18,COc1ccc(N2CCN(Cc3nc4c(c(=O)n(C)c(=O)n4C)n3Cc3ccccc3C)CC2)cc1,7%
19,CCN1CCN(Cc2nc3c(c(=O)n(C)c(=O)n3C)n2CC(=O)c2ccccc2)CC1,2%
20,COc1ccc(OC)c(N(CC(=O)Nc2cccnc2)S(=O)(=O)c2ccc(OC)c(OC)c2)c1,0%
21,COc1cccc(-c2nnn(CC(=O)O)n2)c1,0%
22,Cc1ccc(-c2ccc(SCC(=O)Nc3nonc3C)nn2)cc1,3%
23,CCOC(=O)N1CCC(NC(=O)c2cc(C(=O)NC3CCCC3)ccc2CO)CC1,1%
24,CCOc1ccc(NC(=O)CN(C)CC(=O)NC2CCCc3ccccc32)cc1OCC (centres undefined),7%
